# Assay results taken from PubChem BioAssay AID1063 (University of Pittsburgh Molecular Library Screening Center, 2008).
# In all, about 200,000 compounds went through this assay and about 18,000 (9%) were called active. This is one part of a sample in which actives are shown more often than they occur. A number with no mark means an inactive call. No stated cut-off is given here; in the data, active means inhibition above about 50%; inactive means the rest.
# Assay: Leishmania major promastigote growth inhibition, primary screen (AID 1063);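 further: promastigotes grown with compound for 44 hours at 28 °C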
# Conditions: Leishmania major promastigotes, resazurin fluorescence viability; at 10 µM; stronger effect = higher value
row,SMILES,inhibition
1,O=C(NCc1ccco1)c1cccn2c(=O)c3c4c(sc3nc12)CCCC4,-1.47%
2,CCc1c(O)nc(SCC(=O)N2CCCCC2)n(-c2ccccc2C)c1=O,1%
3,CCOC(=O)C1(CCOc2ccccc2)CCN(C(=O)c2cncs2)CC1,6.07%
4,CCOC(=O)c1cc2c(n(-c3ccc(C)cc3)c1=O)CCCC2=O,15.4%
5,COc1cc(NC(=O)CN(C)S(=O)(=O)c2ccc3nc(C)sc3c2)cc(OC)c1,13%
6,S=C(Nc1ccc(Br)cc1Cl)NC1CCN(Cc2ccccc2)CC1,90.3% (active)
7,CN(C)/N=C/c1cn(-c2ccccc2)nc1-c1cccnc1,13.5%
8,Cn1c(N)c(C(=O)COC(=O)/C=C/c2ccc(OC(F)F)cc2)c(=O)n(C)c1=O,-9.55%
9,COc1ccc(CNCCCO)cc1OC,-3.13%
10,Cc1nn(-c2ccccc2)c(Cl)c1/C=C/C(=O)c1ccc(O)cc1,44.1%
11,CCc1nnc(NC(=O)CCCSc2nc3ccccc3[nH]2)s1,12.7%
12,O=C1/C(=C/c2cccs2)CCC1C1CCCC1 (centres undefined),-9.7%
13,Cc1ccc(-c2nnn(CC(=O)N(Cc3ccco3)C(C(=O)NC(C)(C)C)c3ccncc3)n2)o1 (centres undefined),4.2%
14,CCOC(=O)C1=C(C)NC(C)=C(C(=O)OCC)C1c1ccccn1,8.25%
15,COc1cccc(-n2c(=S)[nH]c3c(oc4ccccc43)c2=O)c1,-1.14%
16,COc1ccccc1CSc1nc2ccccc2[nH]1,-3.47%
17,O=C(OCC(=O)c1cccs1)c1ccc([N+](=O)[O-])o1,13.5%
18,CC(Sc1nc2cc(Cl)ccc2s1)C(=O)Nc1ccc2c(c1)OCO2 (centres undefined),3.45%
19,CNC(=O)NC(=O)C(OC(=O)c1cccc(S(=O)(=O)N2CCCCC2)c1)c1ccccc1 (centres undefined),63.2% (active)
20,CCOc1cc(C2C(C(=O)OC(C)C)=C(C)NC3=C2C(=O)CCC3)cc([N+](=O)[O-])c1O (centres undefined),8.32%
21,CCOC(=O)c1[nH]ncc1CN1CCCC(C(=O)c2ccc(OC)cc2C)C1 (centres undefined),1.77%
22,O=C(NCCc1ccccc1)C1CCN(S(=O)(=O)c2ccc(Br)s2)CC1,-1.73%
23,COc1cc(/C=C/C(=O)O)cc(S(=O)(=O)Nc2ccccc2SC)c1OC,46.9%
24,Cc1ccc2nc(-c3ccncc3)cc(C(=O)Nc3ccc4c(c3)OCCO4)c2c1,5.91%

row,SMILES,inhibition
1,CCOC(=O)N1CCN(C(=O)CSc2ccc(Cl)cc2)CC1,-6.22%
2,CCC(=O)Nc1ccc2nc(C)n(Cc3ccccc3Cl)c(=O)c2c1,4.75%
3,C/C(=N/Nc1ccc(Cl)cc1)c1cnnc(-c2ccccc2)n1,2.35%
4,O=C(Nc1cccc(CCc2ccccn2)c1)c1ccc(Cl)cc1,2.49%
5,Cc1nc(NCCN)c(C#N)c2c1COC(C)(C)C2,-6.15%
6,Cn1c(=O)c2c(nc(N3CCCCCC3)n2CC(O)COc2ccc(Cl)cc2)n(C)c1=O (centres undefined),56.5% (active)
7,CCOC(=O)c1c(-c2cccc(C)c2)csc1NC(=O)c1c(-c2ccccc2)noc1C,1.98%
8,CC(C)C(=O)NCc1cc(-c2ccc(Cl)cc2)no1,1.34%
9,Cc1nn(C)c(Oc2ccccc2)c1CCNS(=O)(=O)c1ccc(F)cc1,97.5% (active)
10,COc1cc2c(cc1OC)C(c1ccncc1)CC(=O)N2 (centres undefined),-6.82%
11,Cc1ccccc1NC(=S)NNC(=O)c1cccc(Br)c1,-0.99%
12,NS(=O)(=O)c1ccc(NC(=S)NC(=O)c2cccc(Br)c2)cc1,1.9%
13,Cc1cccc(N2C(=O)CC(SC(N)=Nc3ccccc3)C2=O)c1 (centres undefined),45.7%
14,COc1ccc(-c2cc3nc(C)c(CCC(=O)NC(C)CCc4ccco4)c(C)n3n2)c(OC)c1 (centres undefined),100% (active)
15,CC(=O)Nc1ccc(CN2CCN(Cc3ccc(F)c(F)c3)C(CCO)C2)cc1 (centres undefined),6.71%
16,COCCNC(=S)N(Cc1cccnc1)Cc1ccc(OC)c(OC)c1,1.16%
17,CNc1nc2c(C)cccn2c(=O)c1C=Nc1ccc(OC)cc1,1.72%
18,COc1ccccc1C(=O)C(O)c1ccccc1OC (centres undefined),1.96%
19,CCN(CC)S(=O)(=O)c1cccc(-c2n[nH]c(=S)n2/N=C/c2ccc(C(=O)OC)cc2)c1,27.8%
20,O=S(=O)(Nc1ncccn1)c1ccc(NS(=O)(=O)c2cccc(Cl)c2Cl)cc1,-9.09%
21,O=C(C(Cl)Cl)N1CCN(c2ccccn2)CC1,64.4% (active)
22,CC1CCCN(Cc2nc3c(c(=O)n(C)c(=O)n3C)n2CC(=O)c2ccccc2)C1 (centres undefined),22.4%
23,COc1cc(OC)c(C2=NOC(C(=O)Nc3c(C)n(C)n(-c4ccccc4)c3=O)C2)cc1Cl (centres undefined),-5.3%
24,Nn1c(SCC(=O)Nc2nccs2)nncc1=O,-3.46%

row,SMILES,inhibition
1,Cc1sc2c(c1C)c(=O)n(-c1ccccc1)c(=O)n2CC(=O)NCC1CCCO1 (centres undefined),-0.67%
2,CCc1ccccc1NC(=O)c1cccs1,-2.12%
3,O=C(Nc1ccc(N2CCN(C(=O)C3CC3)CC2)cc1)c1cccs1,-2.42%
4,CC(=O)Nc1ccc(Sc2ccccc2C(=O)N2CCCC2)cn1,-4.22%
5,CN(C)CC(C)(C)CNC(=O)c1cc(Br)cc(Br)c1O,-1.61%
6,CCN(CC)C(=O)C(=O)Nc1cccc(Br)c1,-4.3%
7,COc1ccc2c(c1)cc1n2CCN=C1NN,84.1% (active)
8,COc1ccc(/C(=N\O)c2nccc3cc(OC)c(OC)cc23)cc1OC,3.01%
9,COc1ccccc1NC(=O)/C=C/C(=O)O,-7.02%
10,CC(C)(C)NCCCOc1ccc(Cl)cc1C(C)(C)C,100% (active)
11,Cc1cc([N+](=O)[O-])nn1CCCC(=O)Nc1cccnc1Cl,-6.69%
12,C/C(=N\Nc1nc(Nc2ccccc2)nc(N2CCOCC2)n1)c1cccs1,5.71%
13,COc1ccccc1CN(C)c1nnnn1-c1ccccc1,6.46%
14,COc1ccc(CC(=O)NCc2nnc(SCC(=O)Nc3nccs3)n2C)cc1,-3.12%
15,Cc1c(/C=N\NC(=O)c2cc3ccccc3o2)c2ccccc2n1C,9.72%
16,Cc1ccsc1/C=N/n1c(=S)[nH]nc(C)c1=O,99% (active)
17,CSc1cccc(NC(=S)N(Cc2ccccc2)Cc2ccccn2)c1,17.4%
18,Cc1ccc(NC(=O)Nc2nnc(-c3ccncc3)s2)cc1,12.8%
19,CN(c1ccccc1)S(=O)(=O)c1ccc(Cl)c(C(=O)NCCc2c[nH]c3ccccc23)c1,95.2% (active)
20,O=C(Oc1cccc(NC2=NS(=O)(=O)c3ccccc32)c1)c1ccncc1,-2.71%
21,CNC(=O)COc1ccc(S(=O)(=O)Nc2ccccc2)cc1,-0.21%
22,COC(=O)c1ccc(/C=N/N2C(C)CCCC2C)cc1 (centres undefined),1.84%
23,Cc1n[nH]c(=O)n1-c1ccc(C(C)C)cc1,-3.84%
24,Cc1ccc(NN=C2C(=O)OC(C)(C)OC2=O)c(C)c1,-4.89%

row,SMILES,inhibition
1,COc1ccc(Nc2nc(Cl)nc(NCc3ccco3)n2)cc1,0.84%
2,NS(=O)(=O)c1ccc(NC(=O)COC(=O)c2ccc(Cl)nc2)cc1,-7.52%
3,O=C(CN1CCN(S(=O)(=O)/C=C/c2ccccc2)CC1)Nc1ccc(N2CCOCC2)cc1,7.17%
4,Cc1cc(N2CCOCC2)nc2ccc(NC(=S)N3CCN(Cc4ccccc4)CC3)cc12,36.5%
5,CCN(CC)CCN(C(=O)c1cccc([N+](=O)[O-])c1)c1nc2ccc(OC)cc2s1,1.41%
6,CC(C)N(C(=O)Cn1cc(SCC(=O)N2CCCC2)c2ccccc21)C(C)C,-0.03%
7,CSc1ncccc1C(=O)Nc1nc2ccc(F)cc2s1,28.5%
8,O=C(N/N=C/c1cc([N+](=O)[O-])ccc1O)/C(=C\c1cccs1)NC(=O)c1ccccc1,85.6% (active)
9,Cc1ccc(N(C(=O)c2sc(C)nc2C)C(C(=O)NC(C)(C)C)c2ccncc2)cc1 (centres undefined),-0.8%
10,Cc1ccc(NC(=S)N(Cc2ccco2)C(C)c2cccs2)cc1 (centres undefined),51.8% (active)
11,COc1ccc(-n2nnnc2SCC(=O)NCc2cccs2)cc1,-3.26%
12,CNC(=S)N/N=C/c1cn(Cc2ccc(C)cc2)c2ccccc12,62.8% (active)
13,O=C(CN1C(=O)C2C3C=CC(C3)C2C1=O)Nc1nc(-c2ccccn2)cs1 (centres undefined),97.2% (active)
14,O=C(CSCc1ccc(Cl)cc1)N1CCN(Cc2ccc3c(c2)OCO3)CC1,90.7% (active)
15,O=C(COC(=O)c1ccc(Cl)nc1)NCc1cccs1,-8.06%
16,Fc1ccccc1COc1ccccc1CNCc1ccncc1,98.5% (active)
17,COc1ccc(N(C)S(=O)(=O)c2cccc3nsnc23)cc1,-1.4%
18,COc1ccc(C(CCNCc2ccccc2F)c2ccc(F)cc2)cc1 (centres undefined),78.9% (active)
19,CC(C)(C)C(=O)Nc1ccc(C(=O)N/N=C/c2ccccc2OC(=O)c2ccc(Cl)cc2Cl)cc1,40.8%
20,C/C=C/c1ccc(OCCOc2ccc(C=O)cc2OC)c(OC)c1,-4.56%
21,COc1ccc(-n2cnnc2SCC(=O)Nc2cccc([N+](=O)[O-])c2)cc1,-9.51%
22,COc1cc(OC)cc(C(=O)NCCSCc2ccco2)c1,-3.35%
